The campaign covered roughly 290,000 compounds. About 3,000 (1%) were called active. Shown is part of a subset that was picked to be rich in actives. A number with no mark means an inactive call. No stated cut-off is given here; in the data, active means inhibition mostly above about 36% (no sharp cut-off); inactive means mostly below about 34%.

This test can be described thus: inhibition of NOD1-driven NF-kB reporter – cell-based, luminescence, uHTS, primary screen (AID 1578).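 Further: HEK-293T reporter cells stimulated with the NOD1 agonist gamma-tri-DAP.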 The note with it: NOD1-driven NF-kB luciferase reporter cells, at 4 µM, stronger effect = higher value.
Regarding `CCc1c(C)nc(SCC(=O)N2CCCCC2CC)[nH]c1=O` (centres undefined), the inhibition is -11.1%. In the case of `COc1ccc(-c2nc3ccccc3s2)cc1` it was -35.3%; in that of `CC(C)N=C(NS(=O)(=O)c1ccccc1)C(Cl)(Cl)Cl`, 62.8% (active). To `CCCCCCCSc1nnc(N)s1` belongs 5.6%. To `O=C(NCCc1ccccc1)c1ccc(CS(=O)Cc2cccc(Cl)c2)o1` (centres undefined) belongs -20.6%; to `O=C(C1=NNCC1c1ccc(Cl)cc1)C1CO1` (centres undefined), 88.4% (active); to `c1ccc2c(c1)ncn2Cc1nnc2sc(-c3ccc4c(c3)OCO4)nn12`, -4.4%. Take `COc1ccc2cc(CCNC(=O)c3cccc([N+](=O)[O-])c3)c(=O)[nH]c2c1`: the inhibition was 45.6% (active).

As for `O=C(N/N=C/c1ccc2cccnc2c1)c1nc2ccccc2c(=O)[nH]1`, the inhibition was -15.6%. As for `Cc1ccc(N=Cc2sc(O)c3ccccc23)cc1`, the inhibition is -36.5%.

As to `CC(=O)Nc1ccc(S(=O)(=O)Nc2ccn(Cc3ccccc3Cl)n2)cc1`, the inhibition was -42.3%. To `CCOC(=O)C1CCN(S(=O)(=O)c2c(C)noc2C)CC1` belongs -15.9%. In the case of `CSC1=C(C#N)C(=O)NC(c2ccc(Cl)cc2)S1` (centres undefined) it was 45% (active). For the molecule `O=C(Nc1ccccc1-c1nnc(SCc2ccc(Cl)cc2)o1)c1ccccc1`, the inhibition was 5.6%.

As to `Cc1cccc(NC(=O)C2C3CCC4C(CCC32)C4(Cl)Cl)c1` (centres undefined), the inhibition is -38.6%. For the molecule `Cc1ccc2sc(NNC(=O)c3cc(-c4cccs4)nc4ccccc34)nc2c1C`, the inhibition was -36.7%. With `Cc1cc(NC(=O)C(C)SCC(=O)N(C)CC(=O)Nc2ccc(Br)cc2C)no1` (centres undefined), the inhibition was -22.8%.

For the molecule `O=C(NC(=S)NCCO)c1sc2ccccc2c1Cl`, the inhibition was -51.4%. On to `COc1ccc2nc(C)cc(N3CC(C)OC(C)C3)c2c1` (centres undefined), for which the inhibition was 8.1%. To `O=C(NC1CCCCCC1)c1cc(S(=O)(=O)N2CCCCC2)ccc1N1CCOCC1` belongs -7.1%.

Regarding `Cc1cccc(NC(=S)Nc2ccccn2)c1`, the inhibition is -0.2%.

Turning to `CCc1nnc(NC(=O)c2nn(-c3ccccc3)nc2C)s1`, the inhibition is -6.6%. In the case of `O=C(COC(=O)c1ccc(S(=O)(=O)N2CCc3ccccc3C2)cc1)NC1CCS(=O)(=O)C1` (centres undefined) it was 3.9%; in that of `N=C1SC(CC(=O)Nc2ccc([N+](=O)[O-])cc2)C(=O)N1c1ccccc1` (centres undefined), -6.5%; in that of `COc1ccc(NC(=O)c2cc3ccc4c5ccccc5[nH]c4c3cc2O)cc1`, -6.7%.

Consider `O=C(c1ccc2nc(-c3ccco3)c(-c3ccco3)nc2c1)N1CCN(c2ccccc2)CC1`, for which the inhibition was 3.4%. `CCCCCCCCCCCC(=O)NC(C(=O)OCC)C(O)c1cccc([N+](=O)[O-])c1` (centres undefined): the inhibition is 34.1%. Regarding `CCOC(=O)c1c(/N=C/N(C)C)sc(C=O)c1-c1ccccc1`, the inhibition is -24.2%.

As for `Cc1sc2ncnc(N3CCC(C(=O)NNC(=O)c4ccccc4Cl)CC3)c2c1C`, the inhibition was 5.2%. In the case of `CC(CCc1ccccc1)NC(=O)Cn1cccc1C(=O)c1ccccc1` (centres undefined) it was -9.7%; in that of `Cc1nc(N2CCN(S(=O)(=O)c3ccc(Br)cc3)CC2)c2c(C)c(C)sc2n1`, 3.7%; in that of `N/N=c1\sc2ccccc2n1-c1ccccc1`, 2.6%. In the case of `CCn1ncc(Br)c1C(=O)Nc1sc2c(c1C(N)=O)CCC2` it was 77.1% (active); in that of `O=C(O)CCCC(=O)Nc1ccc(N=Nc2ccccc2)cc1`, -13.6%; in that of `C=CCn1c(Sc2nnc(C)s2)nc2c1c(=O)[nH]c(=O)n2C`, -4.6%. In the case of `CC(C)(C)C1CCC(=O)N(CCSc2ccccc2)CC1` (centres undefined) it was -65%; in that of `CC1CCc2nc(/C(C#N)=C/c3ccncc3)sc2C1` (centres undefined), 64.3% (active).

As to `CC(C)(C)NC(=O)C(c1ccccc1)N(Cc1ccco1)C(=O)c1csnn1` (centres undefined), the inhibition is -0.4%. To `CCCCN1C=CC(=C2C(=O)c3ccccc3C2=O)C=C1` belongs 95.3% (active); to `CC(C)N1CCC(N2CCN(Cc3nc4ccccc4s3)CC2CCO)CC1` (centres undefined), -1.8%. On to `CCc1cccc2c(C(=O)COC(=O)c3ccccc3)c[nH]c12`, for which the inhibition is -19.8%. For `Cc1c(CCC(=O)O)c(=O)n2c([nH]c3ccccc32)c1C#N`, the inhibition was 0.9%. In the case of `O=C(NCc1cccnc1)c1ccc(-c2ccc(Cl)cc2)o1` it was -19.4%.

Regarding `CN(Cc1cccs1)c1nc(-c2cccnc2)nc2ccccc12`, the inhibition was -37.4%. To `O=C(Cc1ccccc1)NCc1ccc(-n2cccc2)cc1` belongs 48.6% (active). In the case of `O=C(N=C1SC2CS(=O)(=O)CC2N1c1ccc(OC(F)(F)F)cc1)C1CC1` (centres undefined) it was -27.3%. In the case of `COc1ccc2c(c1)c1nc3n(c(=O)c1n2CC(=O)Nc1cc(C)[nH]n1)CCS3` it was 63.4% (active); in that of `CCN1CCN(c2ccc(NC(=O)c3cnccn3)cc2)CC1`, -37.5%; in that of `Cc1ccc(NC(=O)CN(C)C(=O)/C=C/c2cccc(F)c2)cc1`, -1.6%.

As for `Cc1nn(CCCC(=O)NC(C)c2ccccc2)c(=O)c2nn(-c3ccccc3)c(C)c12` (centres undefined), the inhibition was -16.8%. To `NC(=S)N/N=C/c1coc2ccc(Cl)cc2c1=O` belongs 9.6%; to `CCNc1ccc([N+](=O)[O-])cc1`, -1.6%. In the case of `O=S(=O)(N/N=C\c1c(F)cccc1Cl)c1ccc(Cl)cc1` it was -0.4%. To `CCSc1nc2ccccc2n1CCOc1ccccc1` belongs -22.7%; to `O=C(O)/C(=C\c1ccccc1OC(F)F)Sc1nnc(-c2ccc(F)cc2)o1`, 32.5% (active). For `COc1ccc(/C(C)=N/NC(=O)c2ccc(NS(=O)(=O)c3cccs3)cc2)cc1`, the inhibition was -9.8%. As to `O=C(CCN1C(=O)c2ccccc2C1=O)N1CCOCC1`, the inhibition is -25.4%. To `COc1ccccc1C(=O)Nc1cccnc1` belongs -35.2%; to `COc1ccc(NC(=O)C2=CC(c3ccco3)=NS(=O)(=O)N2C)cc1OC`, -21.6%; to `Cc1cc2oc(=O)cc(C)c2cc1NC(=O)CCl`, 42.5% (active). `CN(c1ccc(C(=O)NCCC2=CCCCC2)cc1)S(C)(=O)=O`: the inhibition was 68.1% (active). In the case of `Cc1ccc(CNc2nc(N)c([N+](=O)[O-])c(NCc3ccccc3)n2)cc1` it was 0.5%; in that of `O=C(CN1CCCN(S(=O)(=O)c2ccc(F)cc2)CC1)Nc1c(Cl)cccc1Cl`, -4.7%. With `CN(CCc1ccccn1)C1CCCN(S(=O)(=O)c2ccccc2)C1` (centres undefined), the inhibition was -25.2%. To `COC(=O)CN(c1ccc(OC)c(OC)c1)S(C)(=O)=O` belongs -16%; to `CC(C)c1nc2sc3c(NCc4ccco4)ncnc3c2c2c1COC(C)(C)C2`, 64% (active). With `Cc1ccc2c(N)c(C)ccc2c1`, the inhibition was -4.1%. Regarding `N#C/C(=C/c1ccc(Sc2nc3ccccc3[nH]2)o1)c1cccc(F)c1`, the inhibition is 76.3% (active). To `Cc1ccc(C)c2c1sc(=NC(=O)CN1C(=O)CCC1=O)n2C` belongs 1.3%. To `Cc1sc(NC(=O)CSc2nc(O)cc(=O)[nH]2)nc1-c1ccccc1` belongs -24.3%; to `CCOc1cccc(CNc2ccc(O)cc2)c1OCc1ccc(Cl)cc1`, 22.1%. To `CCCNC(=O)c1cc(S(=O)(=O)N2CCc3ccccc32)cn1C` belongs 30.1%.

`O=C(NC1CCCCC1)N1CCCC(CNS(=O)(=O)Cc2ccccc2)C1` (centres undefined): the inhibition was -23.7%. For the molecule `CCOC(=O)CSc1nc(-c2ccccc2)cc(C(F)(F)F)n1`, the inhibition was -48.1%.

Turning to `COc1cccc(-c2nn3c(-c4cccc(C)c4)nnc3s2)c1`, the inhibition was -87.2%. To `COc1ccc(OCC(O)CNC2CCCC2)cc1` (centres undefined) belongs 5.8%; to `Cc1cc(NCc2ccccc2)nc(-c2ccccc2O)n1`, -41.6%. In the case of `COc1ccc(N2CCN(C(=O)CSc3nnc4c(C)cc5ccccc5n34)CC2)cc1` it was -15.6%; in that of `Cc1ccc(C)c(C(C)NC(=S)NCc2ccc(F)cc2)c1` (centres undefined), 52.6% (active).

Turning to `COc1ccccc1NC(=O)Nc1cnccn1`, the inhibition is 111% (active). As for `O=C(CN(Cc1ccc(Br)cc1)S(=O)(=O)c1ccccc1)NCc1cccnc1`, the inhibition is 14.5%.

Turning to `Cc1cc(C(=O)CSc2nnc(-c3ccccc3F)o2)c(C)n1Cc1cccs1`, the inhibition is 58.1% (active). To `Cc1ccc(NS(=O)(=O)c2ccc3[nH]c(=O)[nH]c3c2)c(C)c1` belongs -12.1%; to `COc1cc(CNCc2ccc(OC)cc2OC)cc(OC)c1`, 79.5% (active); to `Cc1cc2oc(=O)sc2cc1NS(=O)(=O)c1cccc2cccnc12`, -17.4%.

Turning to `CCCCC(CCCC)=N/N=C/c1c(O)n(CC)c2cc(C3=NNC(=O)CC3)ccc12`, the inhibition was -49.6%.

`N#C/C(=C(/O)COC(=O)c1ccc(Cl)c(S(=O)(=O)N2CCOCC2)c1)c1nc2ccccc2[nH]1`: the inhibition was 17.7%. To `O=C(Oc1ccc2ccc(=O)oc2c1)C1CCCCC1` belongs -28.4%; to `O=C(Cc1ccccc1)Nc1cc2c(cc1Cl)OCCCO2`, -59.9%. Regarding `COc1ccc(S(=O)(=O)C(C#N)c2nc3ccccc3nc2N2CCCC(C)C2)cc1` (centres undefined), the inhibition is -10.7%. To `O=C(O)CNC(=O)CCN1C(=O)c2ccccc2C1=O` belongs -13.4%. On to `CC1CCCC(C)N1C(=O)CSc1nc2c(c(=O)n(C)c(=O)n2C)n1C` (centres undefined), for which the inhibition was -1%. In the case of `ClCc1nc2ccccc2c2ccccc12` it was 64.7% (active).

As to `Cc1ccc(NC(=O)CCc2nnc3ccc(N4CCC(C)CC4)nn23)nc1`, the inhibition was -3.1%.

The values are drawn from PubChem BioAssay AID1578 (Sanford-Burnham Center for Chemical Genomics, 2009).
